# Results filed as inconclusive are left out. Entries that show only a call come without a potency. The source made the active and inactive calls. Unless noted, the call rests on the fitted dose curve; in most records, active means well fitted curve in the direction sought with a large enough effect; inconclusive means small, poorly fitted or top-dose-only effect, or another doubt; inactive means no such curve, though single readings can be large; an effect the other way counts as inactive or inconclusive.
# Columns and labels:
# [1] = target: Glutathione peroxidase 1 (Homo sapiens) (UniProt P07203); assay: Primary qHTS Assay for Inhibitors of Recombinant Selenoprotein Glutathione Peroxidase 1 (GPX1) (AID 1845191); further: nearly all actives have a fitted effect of over 65% in size
# How it was run: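 10 nM GPX1 + cpd, 30 min RT; start w/ 1 mM GSH, 0.5 mM cumene hydroperoxide, 0.5 mM NADPH, 100 nM GR, 0.01% BSA; buffer 50 mM Tris-HCl pH 7.5, 2 mM EDTA, 150 mM NaCl; Fl 340/450, 0 & 15 min.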
# [2] = target: Phospholipid hydroperoxide glutathione peroxidase GPX4 (Homo sapiens) (UniProt P36969); assay: Primary qHTS Assay for Inhibitors of Recombinant Selenoprotein Glutathione Peroxidase 4 (GPX4) (AID 1845192); further: nearly all actives have a fitted effect of over 65% in size; further: potency means the concentration at half of the fitted maximal effect
# How it was run: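 NADPH consumption, followed by fluorescence at 340/450 nm between 0 and 15 min, reports GPX4 activity via coupled glutathione reductase (100 nM). Enzyme 200 nM was pre-exposed to compound 30 min; 0.5 mM cumene hydroperoxide and 1 mM GSH served as substrates.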
# [3] = Primary fluorescence-based thiol-reactive (MSTI) qHTS assay for identification of artifact compounds. (AID 1845221);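 further: thiol-reactive compounds lower the probe fluorescence signal; nearly all actives have a fitted effect of over 65% in size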
# How it was run: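 Reactivity toward the thiol probe MSTI (4 uM) is scored by fluorescence at Ex/Em 525/598 nm after 1 h at room temperature. Acetyl-MSTI and MSTI define the activity scale.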
# [4] = test system: Nanoluciferase (engineered Oplophorus gracilirostris luciferase); assay: Primary Nanoluciferase (NLuc) qHTS assay for identification of artifact compounds. (AID 1845222);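 further: NLuc secreted into diluted conditioned medium of S16 cells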
# How it was run: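 NLuc from S16 cell medium (1:55) plus test compounds, 15 min, room temperature. Luminescence after Nano-Glo (1:100) addition, 5 min.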
# [5] = Primary redox qHTS assay for identification of artifact compounds. (AID 1845223)
# How it was run: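 Amplex Red (25 uM) and HRP (250 mU/mL) in HBSS, with compounds for 15 min, then 250 uM DTT for 30 min, room temperature, dark. Fluorescence 525/598 nm read; normalized to DMSO and 10 uM DA3003; Hill fit.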
# [6] = qHTS profiling for inhibitors of Plasmodium falciparum proliferation (AID 504749); further: nearly all actives have a fitted effect of over 60% in size; further: potency means the concentration at half of the fitted maximal effect; settings: P. falciparum in erythrocytes, SYBR Green DNA, 72 h
# How it was run: (§1)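 Infected RBCs, 0.3% parasitemia/2.5% Hct final; cpd 72 h, 37 C, 5% CO2; lysis buffer with saponin/triton/SYBR Green I, o/n RT dark; FI 485/535; norm. to artemisinin (0.29 uM) and DMSO.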
# 3D7 = assay: as above; settings: P. falciparum in erythrocytes, SYBR Green DNA, 72 h; series mostly up to 28.7 µM
# How it was run: as §1
# 7G8 = assay: as above; settings: P. falciparum in erythrocytes, SYBR Green DNA, 72 h; series mostly up to 28.7 µM
# How it was run: as §1
# [7] = qHTS drug screen for cell cycle checkpoint inhibitors in PARPi-resistant BRCA-mutant ovarian cancer cell lines. (AID 1963452; calls by dose curve); settings: PEO1/OlaR viability, CellTiter-Glo luminescence, 96 h, stronger effect = lower value
# How it was run: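 PEO1, PEO4 and PEO1/OlaR ovarian cancer cells, 600 per well, exposed 96 h at 37C to a dilution series. Viability read by CellTiter-Glo luminescence, normalized to DMSO and empty wells; activity summarized as Z-AUC.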
# [8] = at 28.7 µM (top of the series), parasite line A
# [9] = at 28.7 µM (top of the series), parasite line B
# [10] = at 12.8 µM (top of the series), parasite line A
# [11] = at 12.8 µM (top of the series), parasite line B
# [12] = measured here: PEO1 parental Z-AUC
# Chain of Glutathione peroxidase 1 (Homo sapiens) (P07203 whole entry, looked up): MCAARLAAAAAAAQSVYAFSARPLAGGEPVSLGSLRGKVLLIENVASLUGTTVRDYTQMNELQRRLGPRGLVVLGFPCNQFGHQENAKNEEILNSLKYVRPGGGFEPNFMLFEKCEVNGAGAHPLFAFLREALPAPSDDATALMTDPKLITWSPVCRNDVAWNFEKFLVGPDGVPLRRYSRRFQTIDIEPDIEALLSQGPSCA
# Chain of Phospholipid hydroperoxide glutathione peroxidase GPX4 (Homo sapiens) (P36969 whole entry, looked up): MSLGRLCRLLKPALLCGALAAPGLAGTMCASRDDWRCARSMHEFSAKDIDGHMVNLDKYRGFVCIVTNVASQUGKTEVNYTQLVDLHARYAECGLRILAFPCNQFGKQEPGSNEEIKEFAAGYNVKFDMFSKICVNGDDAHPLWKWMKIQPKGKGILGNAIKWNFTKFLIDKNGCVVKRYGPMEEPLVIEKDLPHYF
structure (smiles),measurement,setting,value
NC(N)=NCC1COC2(CCCCC2)O1 (stereo not given),Potency,[1],inactive
same,Potency,[2],inactive
C[C@H](CCC(=O)O)[C@H]1CC[C@H]2[C@@H]3[C@H](O)C[C@@H]4C[C@H](O)CC[C@]4(C)[C@H]3C[C@H](O)[C@]12C,Potency,[1],inactive
same,Potency,[2],inactive
C[C@@H](O)[C@H]1C(=O)N2C(C(=O)[O-])=C(SC3Cn4cnc[n+]4C3)[C@H](C)[C@H]12 (stereo not given in full),"activity, negative = inhibition",[1],-13.7% [at 9.52 µM] (inactive)
same,"activity change, negative = inhibition",[2],-27.3% [at 9.73 µM] (inactive)
CC(C)(C)c1ccc(CN2CCN(C(c3ccccc3)c3ccc(Cl)cc3)CC2)cc1 (stereo not given),Potency,[1],inactive
same,Potency,[2],inactive
same,outcome,[3],inactive
same,outcome,[4],inactive
same,outcome,[5],inactive
C/C(=C\C(=O)OCCCCCCCCC(=O)O)C[C@@H]1OC[C@H](C[C@@H]2O[C@H]2[C@@H](C)[C@H](C)O)[C@@H](O)[C@H]1O,Potency,[1],inactive
same,Potency,[2],inactive
same,outcome,[3],inactive
same,outcome,[4],inactive
CCCCCCCCCCCCCCCC(=O)OC[C@@H](O)[C@H]1OC[C@H](O)[C@H]1O,Potency,[1],inactive
same,Potency,[2],inactive
C[C@@H]1C[C@H]2[C@@H]3C[C@H](F)C4=CC(=O)C=C[C@]4(C)[C@@]3(Cl)[C@@H](O)C[C@]2(C)[C@H]1C(=O)COC(=O)C(C)(C)C,Potency,[1],inactive
same,Potency,[2],inactive
C[N@+]12CCCC[C@@H]1CCC(=C(c1cccs1)c1cccs1)C2,Potency,[1],inactive
same,Potency,[2],inactive
CC(C)(CO)[C@@H](O)C(=O)NCCC(=O)NCCSSCCNC(=O)CCNC(=O)[C@H](O)C(C)(C)CO,Potency,[1],inactive
same,Potency,[2],inactive
same,"activity, negative = inhibition",[6]; [8],-1% (inactive)
same,"activity, negative = inhibition",[6]; [9],-2.45% (inactive)
same,Potency,3D7,inactive
same,Potency,7G8,inactive
CCSc1ccc2c(c1)N(CCCN1CCN(C)CC1)c1ccccc1S2,Potency,[1],inactive
same,Potency,[2],inactive
same,"activity, negative = inhibition",[6]; [10],14.2% (inactive)
same,"activity, negative = inhibition",[6]; [11],7.58% (inactive)
same,Potency,3D7,inactive
COc1cc(C)c(/C=C/C(C)=C/C=C/C(C)=C/C(=O)O)c(C)c1C,Potency,[1],inactive
same,Potency,[2],16.1 µM (active)
same,Z-AUC,[7],0.967 (inactive)
same,Z-AUC,[7]; [12],0.941
same,Z-AUC,[7]; measured here: PEO4 Z-AUC,1.13
same,"activity, negative = inhibition",[6]; [8],-5.12% (inactive)
same,"activity, negative = inhibition",[6]; [9],-0.604% (inactive)
same,Potency,3D7,inactive
same,Potency,7G8,inactive
CC[C@H]1OC(=O)[C@H](C)[C@@H](O[C@H]2C[C@@](C)(OC)[C@@H](O)[C@H](C)O2)[C@H](C)[C@@H](O[C@@H]2O[C@H](C)C[C@H](N(C)C)[C@H]2O)[C@](C)(O)C[C@@H](C)CN(C)[C@H](C)[C@@H](O)[C@]1(C)O,Potency,[1],inactive
same,Potency,[2],inactive
same,Z-AUC,[7],1.04 (inactive)
same,Z-AUC,[7]; [12],0.718
same,Z-AUC,[7]; measured here: PEO4 Z-AUC,1.23
same,Potency,3D7,inactive
same,Potency,7G8,12.6 µM (active)
COc1ccc([C@@H]2CC(=O)c3c(O)cc(O[C@@H]4O[C@H](CO[C@@H]5O[C@@H](C)[C@H](O)[C@@H](O)[C@H]5O)[C@@H](O)[C@H](O)[C@H]4O)cc3O2)cc1O,Potency,[1],inactive
same,Potency,[2],inactive
same,Z-AUC,[7],-0.188 (inactive)
same,Z-AUC,[7]; [12],0.305
same,Z-AUC,[7]; measured here: PEO4 Z-AUC,0.67
O=C(O)Cc1cc(I)c(Oc2ccc(O)c(I)c2)c(I)c1,Potency,[1],inactive
same,Potency,[2],inactive
same,outcome,[3],inactive
same,"activity, negative = inhibition",[6]; [10],1.81% (inactive)
same,"activity, negative = inhibition",[6]; [11],6.07% (inactive)
same,Potency,3D7,inactive
same,Potency,7G8,inactive
NC[C@H]1O[C@H](O[C@H]2[C@H](O)[C@@H](O[C@H]3O[C@H](CO)[C@@H](O)[C@H](N)[C@H]3O)[C@H](N)C[C@@H]2N)[C@H](N)C[C@@H]1O,Potency,[1],inactive
same,Potency,[2],inactive
same,Z-AUC,[7],-0.784 (inactive)
same,Z-AUC,[7]; [12],-0.522
same,Z-AUC,[7]; measured here: PEO4 Z-AUC,-0.139
CO[C@H]1O[C@@H]2O[C@@]3(C)CC[C@H]4[C@H](C)CC[C@@H]([C@H]1C)[C@@]24OO3,Potency,[1],inactive
same,Potency,[2],inactive
same,Z-AUC,[7],-0.105 (inactive)
same,Z-AUC,[7]; [12],0.613
same,Z-AUC,[7]; measured here: PEO4 Z-AUC,0.87
CCC(O)c1ccccc1 (stereo not given),Potency,[1],inactive
same,Potency,[2],inactive
same,"activity, negative = inhibition",[6]; [8],5.27% (inactive)
same,"activity, negative = inhibition",[6]; [9],8.76% (inactive)
same,Potency,3D7,inactive
same,Potency,7G8,inactive
O=C(O)CCC(=O)c1ccc(-c2ccccc2)cc1,Potency,[1],inactive
same,Potency,[2],inactive
same,"activity, negative = inhibition",[6]; [10],-3.71% (inactive)
same,"activity, negative = inhibition",[6]; [11],12.2% (inactive)
same,Potency,3D7,inactive
same,Potency,7G8,inactive
Cc1c(C)c2c(c(C)c1OC(=O)CCC(=O)O)CC[C@@](C)(CCC[C@H](C)CCC[C@H](C)CCCC(C)C)O2,Potency,[1],inactive
same,Potency,[2],inactive
same,"activity, negative = inhibition",[6]; [8],-10.9% (inactive)
same,"activity, negative = inhibition",[6]; [9],4.87% (inactive)
CCCCC(CC)CCC(CC(C)C)OS(=O)(=O)O (stereo not given),Potency,[1],inactive
same,Potency,[2],10 µM (active)
same,"activity, negative = inhibition",[6]; [8],-0.0494% (inactive)
same,"activity, negative = inhibition",[6]; [9],5.85% (inactive)
same,Potency,3D7,inactive
same,Potency,7G8,inactive
CN(C)CCOc1ccc(/C(=C(/CCCl)c2ccccc2)c2ccccc2)cc1,Potency,[1],inactive
same,Potency,[2],inactive
same,Z-AUC,[7],0.623 (inactive)
same,Z-AUC,[7]; [12],0.97
same,Z-AUC,[7]; measured here: PEO4 Z-AUC,0.656
same,"activity, negative = inhibition",[6]; [8],-4.58% (inactive)
same,"activity, negative = inhibition",[6]; [9],-0.289% (inactive)
same,Potency,3D7,inactive
COC(=O)c1ccccc1O,Potency,[1],inactive
same,Potency,[2],inactive
same,"activity, negative = inhibition",[6]; [8],-0.0049% (inactive)
same,"activity, negative = inhibition",[6]; [9],5.19% (inactive)
same,Potency,3D7,inactive
C[C@]12CCC(=O)C[C@@H]1CC[C@@H]1[C@@H]2CC[C@]2(C)C=CC[C@@H]12,Potency,[1],inactive
same,Potency,[2],inactive
same,"activity, negative = inhibition",[6]; [8],-20.9% (inactive)
same,"activity, negative = inhibition",[6]; [9],-5.73% (inactive)
same,Potency,3D7,inactive
COc1ccc2c(=O)c(C)c(-c3ccccc3)oc2c1CN(C)C,Potency,[1],inactive
same,Potency,[2],inactive
same,"activity, negative = inhibition",[6]; [8],-2.15% (inactive)
same,"activity, negative = inhibition",[6]; [9],-7.38% (inactive)
same,Potency,3D7,inactive
O=C(OCc1ccccc1)c1ccc(O)cc1,Potency,[1],inactive
same,Potency,[2],inactive
same,"activity, negative = inhibition",[6]; [8],10.7% (inactive)
same,"activity, negative = inhibition",[6]; [9],11.3% (inactive)
same,Potency,3D7,inactive
CN(C)c1ccc(C(=C2C=CC(=[N+](C)C)C=C2)c2c(O)c(S(=O)(=O)[O-])cc3cc(S(=O)(=O)O)ccc23)cc1,Potency,[1],inactive
same,Potency,[2],inactive
same,"activity, negative = inhibition",[6]; [8],-15.9% (inactive)
same,"activity, negative = inhibition",[6]; [9],-17.8% (inactive)
same,Potency,3D7,inactive
